The list is not random: actives were taken first. Their share in the collection is about 5.1%.
NPSR antagonist – blocks cAMP signaling of the human neuropeptide S receptor. Potency, µM (highest dose often 38.3 µM), without a hit: top-dose activity change, negative = inhibition, actives largely listed as inhibitors. AID 1461. CHO-NPSR cells, cAMP TR-FRET, antagonist mode. 1% of 220,000 active; also: potency is read from the fitted curve at half-maximal effect; nearly all actives have a fitted effect of over 50% in size
Target sequence (Q6W5P4 whole entry, looked up): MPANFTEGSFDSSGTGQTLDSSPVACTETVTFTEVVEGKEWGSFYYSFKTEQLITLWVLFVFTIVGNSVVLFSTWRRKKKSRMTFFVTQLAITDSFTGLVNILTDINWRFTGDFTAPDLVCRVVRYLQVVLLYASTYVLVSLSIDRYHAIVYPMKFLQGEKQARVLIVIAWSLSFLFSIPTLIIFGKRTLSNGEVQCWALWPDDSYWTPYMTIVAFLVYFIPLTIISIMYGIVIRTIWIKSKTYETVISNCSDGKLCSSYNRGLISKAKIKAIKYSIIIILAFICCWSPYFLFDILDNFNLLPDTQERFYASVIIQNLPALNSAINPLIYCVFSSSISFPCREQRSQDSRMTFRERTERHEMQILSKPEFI
Tau fluor counter – counter-screen for tau fibril formation inhibitors | tau K18 P301L Alexa594 fluorescence, heparin fibrillization | Potency, µM (titrated, usually from 57.7 µM), without a hit: at the top dose activity change, negative = decrease | 0.93% of 280,000 active | AID 1463; also: potency is read from the fitted curve at half-maximal effect; nearly all actives have a fitted effect of over 55% in size
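Human K18 P301L tau (15 uM unlabeled plus 0.24 uM Alexa 594-labeled, final) in 100 mM sodium acetate pH 7 was mixed with compound and 20 uM heparin and incubated 6 hr at 37 C.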
Tau fibril ThT – blocks human tau fibril formation measured by thioflavin T; P10636; recombinant tau K18 P301L (four-repeat tau fragment), heparin-induced fibrillization, ThT fluorescence; Potency, µM (doses to about 57.4 µM), without a hit: at the highest dose activity, negative = inhibition, most hits filed as inhibitors; 2.1% of 270,000 active; AID 1460; also: potency is read from the fitted curve at half-maximal effect; nearly all actives have a fitted effect of over 55% in size
Target sequence (P10636 561-689 P618L limits assumed): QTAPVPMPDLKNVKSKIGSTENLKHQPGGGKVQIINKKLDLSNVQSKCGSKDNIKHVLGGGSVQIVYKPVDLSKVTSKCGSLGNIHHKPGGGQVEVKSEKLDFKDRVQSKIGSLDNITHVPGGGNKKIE
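K18 P301L tau (15 uM + 0.24 uM Alexa 594-tagged), heparin 20 uM, NaOAc pH 7, 6 h 37 C; ThT 30 uM, 1 h RT, ex 450/em 510 nm.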
PNC inhibitor – perinucleolar compartment assembly inhibition | PC3M PTB-GFP, PNC prevalence imaging, 16 h; stronger effect = lower value | activity change (PNC), negative = inhibition, % at 10 µM | 3.1% of 140,000 active | AID 2417;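 active = readout at or below -70, meaning at least 70% loss of cells showing the perinucleolar compartment, a nuclear body marking cancer cells; inconclusive = readout between -30 and a set limit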;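 also: plate controls were DMSO wells for no effect and camptothecin positive control wells for full effect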
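PC3M cells stably expressing PTB-GFP, 750–1000 cells/well, treated 16 h at 37 °C with compound (23 nl of library stock), in duplicate. After paraformaldehyde fixation and Hoechst stain, imaged at 20x; PNC prevalence scored by image analysis.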
KDM4E inh – JMJD2E (human) inhibition; JMJD2E catalytic domain, FDH-coupled NADH fluorescence (FDH is formaldehyde dehydrogenase); Potency, µM (top dose mostly 57.1 µM), for inactives: at the top dose activity change, negative = inhibition, most hits filed as inhibitors; AID 2147; 1.6% of 230,000 active; B2RXH2; active = well fitted inhibition curve with a large enough effect, not every such curve was filed as active; inconclusive = small, poorly fitted or top-dose-only effect, or another doubt; inactive = no such curve, though single readings can be large or run the other way;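 also: potency is read from the fitted curve at half-maximal effect; 0% = wells with enzyme and -100% = buffer wells without enzyme; nearly all actives have a fitted effect of over 50% in size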
Tau fibril FP – tau fibrillization inhibition (FP); Potency, µM (series often up to 57.7 µM), inactives show at the top dose activity, negative = inhibition, actives largely listed as inhibitors; K18 P301L tau heparin fibrillization, Alexa594 FP, 6 h; 0.39% of 280,000 active; also: potency is read from the fitted curve at half-maximal effect; nearly all actives have a fitted effect of over 55% in size
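K18 P301L tau (15 uM unlabeled/0.24 uM Alexa 594-labeled, final) + compound + heparin 20 uM final; 100 mM NaOAc pH 7; 6 hr 37 C; ThT 30 uM final added, 1 hr RT; FP ex 555/em 632 nm.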
The depositor's hits bear a star; ? = inconclusive; . = no result shown; [ ] = another dose, or the depositor's remark. Unless noted, calls follow the shape of the dose curve; as a rule, active = well fitted curve in the direction sought with a large enough effect; inconclusive = small, poorly fitted or top-dose-only effect, or another doubt; inactive = no such curve, though single readings can be large; an effect the other way counts as inactive or inconclusive. Unless noted, % is scaled to controls: 0 for no effect and ±100 for the full control effect.

SMILES	NPSR antagonist	Tau fluor counter	Tau fibril ThT	PNC inhibitor	KDM4E inh	Tau fibril FP
CC1=C(C(=O)Nc2cccc(Cl)c2)C2(CCCCCC2)OC1=O	.	1%	5%	.	.	4%
COc1cccc(C2CC(C(F)(F)F)n3ncc(C(=O)NCC4CCCO4)c3N2)c1 (stereo not given)	-6%[46.1 µM]	2%	4%	7	2%	0%
O=C(C1CCCN(S(=O)(=O)c2cccc3nsnc23)C1)N1CCN(c2ccccc2Cl)CC1 (stereo not given)	.	-22%	?	.	.	4%
CCn1ccc2cc(S(=O)(=O)N3CCC(C(=O)NCCc4ccc(SC)cc4)CC3)ccc21	.	-15%	2%	.	.	-8%
C/C(=N\NC(=S)NCc1ccccc1)c1ccc2ccccc2c1	-38%	?	-5%	-99*	-27%	-10%
O=C(O)c1cccc(Cn2c(Cl)c(/C=N/NC(=O)c3ccc(O)cc3)sc2=O)c1	-14%	-4%	.	.	-26%	-4%
CCN(CC)C(=O)CN(C#N)c1nc(OC)nc(N(C)C)n1	-7%[46.1 µM]	3%	7%	-82*	-2%	-2%
O=C1C(=O)c2ccccc2C(O)=C1c1ccccc1F	13µM*	-23%	?	.	-13%	-9%
O=C(CCCn1c(SCC(=O)c2ccc(O)c(O)c2)nc2ccccc2c1=O)NCC1CCCO1 (stereo not given)	?	-29%	?	?	8.9µM*	7%
CCC1CN(C(=O)N2CCC(C(=O)N3CCN(c4ccccc4F)CC3)CC2)c2ccccc2O1 (stereo not given)	.	14µM*[quencher]	?	.	.	10%
CC1CCCN(S(=O)(=O)c2ccc(NC(=O)Cn3nnc(-c4ccccc4F)n3)cc2)C1 (stereo not given)	-23%[46.1 µM]	?	8%	-16	0%	20µM*
CCOc1cc(OCC)cc(C(=O)Nc2cccc(-c3nc4ccccc4[nH]3)c2)c1	.	?	-19%	.	.	?
Cc1cccc(N=C2NC(=O)/C(=C/C=C/c3ccco3)S2)c1	-33%	-28%	5µM*	26	?	-9%
Nc1nonc1C(=O)NCCN=Cc1cc(Cc2ccccc2)cc(Br)c1O	?	?	28µM*	-2	1%	?
CCN1C(=O)/C(=C2\C=Cc3ccccc3N2CC)SC1=S	?	?	6.3µM*	-13	5%	12%
N#Cc1cccc(C(c2nnnn2C2CCCC2)N2CCC(Cc3ccccc3)CC2)c1 (stereo not given)	-19%[46.1 µM]	-9%	-4%	-100*	8%	2%
CCOC(=O)c1c(C)sc(-c2c(-c3ccc(OC)c(F)c3)[nH]c3c2c(=O)[nH]c(=O)n3C)c1O	.	13µM*[quencher]	?	.	.	13%
Cc1ccn2c(Nc3ccc4c(c3)OCO4)c(-c3ccco3)nc2c1	.	?	?	.	.	-6%
Cc1nnc(N2CCN(C(=O)NC(C)C)CC2)c2nn(-c3ccccc3)c(C)c12	.	4%	0%	.	.	-1%
CCCCc1nc2ccccc2n2c(-c3ccc(C)cc3)c3c(=O)n(C)c(=O)n(C)c3c12	.	-16%	?	.	.	6%
O=C(NCCc1cccs1)c1ccc(Cn2c(SCc3ccc(F)cc3)nc3cccnc32)cc1	.	-15%	8%	.	.	3%
COC1=C(N)C(=O)c2nc(-c3nc(C(=O)O)c(C)c(-c4ccc(OC)c(OC)c4O)c3N)ccc2C1=O	3%	?	16µM*	-115*	331%	?
O=[N+]([O-])c1ccc(Cl)c2cccnc12	3%	-7%	-5%	.	3%	-8%
CCOC(=O)c1ccc(NC(=O)CN2C(=O)COc3ccc(Cl)cc32)cc1	.	-22%	7%	.	.	-16%
COc1cc2c(cc1OC)n(CC(=O)c1cccc(Cl)c1)c(=O)n1nc(CCn3nc(C)cc3C)nc21	.	8%	10%	.	.	-8%
SMILES	NPSR antagonist	Tau fluor counter	Tau fibril ThT	PNC inhibitor	KDM4E inh	Tau fibril FP
Cc1cc(C)n2nc(C(=O)OCC(=O)Nc3ccc4c(c3)OC(F)(F)O4)nc2n1	1%[46.1 µM]	-7%	-4%	13	3%	0%
CCOc1ccc(NC(=O)C(C)Oc2ccccc2C(=O)Nc2cccc(Cl)c2Cl)cc1 (stereo not given)	-20%[46.1 µM]	-29%	-2%	-110*	8%	?
S=C(NCc1ccccc1)NC1CCCCC1	0%	-13%	-5%	.	7%	5%
O=[N+]([O-])c1cc(Br)c(O)c(/C=N/Nc2nnnn2-c2cccc3ccccc23)c1	?	?	16µM*	-7	?	?
COc1ccc(-c2[nH]ncc2-c2ccc3c(c2)OCCO3)c(O)c1	-36%[46.1 µM]	-28%	-4%	20	-4%	7%
O=[N+]([O-])c1cc(Cl)c2cccnc2c1O	-41%	-9%	10µM*	.	13µM*	-3%
CCCCCCn1c(SCCC)nc2c1c(=O)[nH]c(=O)n2C	14%[46.1 µM]	-2%	2%	-86*	1%	3%
Clc1cccc(Oc2ncccn2)c1	10%	12%	5%	-83*	7%	0%
Cc1nc2ccccc2c(=O)n1/N=C/c1ccccc1O	-22%	-25%	-14%	.	25µM*	-6%
CCc1cc2c(nc1CC)CCN(CC/C(C)=N/O[C@@H](C)CN1CCCc3nc(C)c(C)cc31)C2	.	-30%[11.6 µM]	?	.	.	-5%[11.6 µM]
CCOCCc1nnc(NC(=O)C(=O)c2cc(C)n(-c3cccc(Cl)c3)c2C)s1	.	-9%	2%	.	.	-4%
NC(=S)N=Nc1c(O)n(Cc2ccccc2)c2ccccc12	-29%	-18%	0%	-100*	-2%	-7%
CN1C(=O)Cn2c1nc1ccccc12	6%[46.1 µM]	7%	0%	23	-14%	0%
Cc1ccc(Nc2nnc(SCC(=O)Nc3ccccc3[N+](=O)[O-])s2)cc1	-6%	-4%	5%	-119*	-1%	2%
CC(N=Cc1ccccc1O)c1ccccc1 (stereo not given)	-2%[46.1 µM]	2%	-3%	-14	1%	6%
CCn1c2ccccc2c2cc(CN3CCN(Cc4ccccc4Cl)CC3)ccc21	.	-29%	?	.	.	-4%
COC(=O)c1cccc(S(=O)(=O)N2CCOCC2)c1	2%[46.1 µM]	-2%	-6%	4	10%	6%
COC1=CC(=O)C=C(OC)C1=O	.	?	10µM*	.	?	22µM*
CC(=O)c1ccc(N2CCN(C(=O)CS(=O)(=O)c3cccc4nsnc34)CC2)cc1	.	-7%	-18%	.	.	5%
Cc1ccccc1-n1c(C)nnc1SCC(=O)NNC(=O)c1ccccc1	14%	-6%	-5%	?	1%	2%
O=C(CCC1N=C2c3ccccc3N=C(SCc3cccc(F)c3)N2C1=O)NCc1cccs1 (stereo not given)	.	-1%	-10%	.	.	0%
CCCCN(CC)S(=O)(=O)c1ccc(C(=O)N=c2sc3cc(NC(C)=O)ccc3n2C)cc1	?	-5%	1%	34	2%	-6%
COc1ccc(O)c(-c2cc(-c3cccc(Br)c3)n[nH]2)c1	-26%[46.1 µM]	14µM*[quencher]	?	-30	-5%	2%

Assay outcomes: PubChem BioAssay, National Center for Advancing Translational Sciences (NCATS)
